Experimental findings from ChEMBL document CHEMBL2218924, “A broad activity screen in support of a chemogenomic map for kinase signalling research and drug discovery” (Biochem J, 2013) are described below.

Experiment [1] deals with T1, Serine/threonine-protein kinase TBK1 (Homo sapiens) (UniProt Q9UHD2).
T1 sequence (whole entry): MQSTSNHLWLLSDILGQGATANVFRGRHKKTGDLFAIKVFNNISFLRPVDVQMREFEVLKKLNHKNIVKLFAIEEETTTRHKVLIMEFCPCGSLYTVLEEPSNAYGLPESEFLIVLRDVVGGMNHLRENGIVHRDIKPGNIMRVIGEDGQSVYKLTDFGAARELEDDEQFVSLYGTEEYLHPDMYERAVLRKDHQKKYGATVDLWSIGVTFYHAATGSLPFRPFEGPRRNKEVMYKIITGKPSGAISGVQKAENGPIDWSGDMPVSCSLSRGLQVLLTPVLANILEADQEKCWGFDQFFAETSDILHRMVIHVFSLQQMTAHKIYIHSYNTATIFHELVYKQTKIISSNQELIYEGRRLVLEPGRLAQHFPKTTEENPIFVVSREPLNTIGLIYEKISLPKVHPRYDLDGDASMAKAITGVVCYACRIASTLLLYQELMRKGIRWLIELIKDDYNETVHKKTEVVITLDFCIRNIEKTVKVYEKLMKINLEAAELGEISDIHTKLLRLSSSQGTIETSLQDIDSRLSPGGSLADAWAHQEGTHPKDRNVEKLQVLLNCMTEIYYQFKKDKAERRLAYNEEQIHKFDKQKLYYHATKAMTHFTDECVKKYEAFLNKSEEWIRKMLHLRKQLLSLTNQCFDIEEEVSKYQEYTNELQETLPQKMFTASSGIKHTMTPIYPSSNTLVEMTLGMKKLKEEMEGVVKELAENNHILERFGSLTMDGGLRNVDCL
The note with it: at 10 µM.

The target in experiment [2] is T2, TGF-beta receptor type-1 (Homo sapiens) (UniProt P36897).
T2 sequence (whole entry): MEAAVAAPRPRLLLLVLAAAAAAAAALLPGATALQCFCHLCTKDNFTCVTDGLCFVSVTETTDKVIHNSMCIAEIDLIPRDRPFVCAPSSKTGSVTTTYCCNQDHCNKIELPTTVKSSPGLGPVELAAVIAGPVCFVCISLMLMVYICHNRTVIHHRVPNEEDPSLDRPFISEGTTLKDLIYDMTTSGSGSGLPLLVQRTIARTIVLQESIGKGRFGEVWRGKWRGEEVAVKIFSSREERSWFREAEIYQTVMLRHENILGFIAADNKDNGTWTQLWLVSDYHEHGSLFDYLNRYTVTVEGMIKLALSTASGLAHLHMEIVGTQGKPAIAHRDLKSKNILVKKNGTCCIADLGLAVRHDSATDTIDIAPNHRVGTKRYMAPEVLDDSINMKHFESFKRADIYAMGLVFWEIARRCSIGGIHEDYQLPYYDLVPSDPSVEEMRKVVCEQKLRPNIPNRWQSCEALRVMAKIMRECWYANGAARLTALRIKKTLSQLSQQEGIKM
Conditions: at 1 µM.

In experiment [3] the target is T2, TGF-beta receptor type-1 (Homo sapiens). The note with it: at 10 µM.
The target in experiment [4] is Insulin-like growth factor 1 receptor (Homo sapiens) (UniProt P08069). Conditions: at 1 µM.
Chain of Insulin-like growth factor 1 receptor (Homo sapiens) (P08069 31-736 limits assumed): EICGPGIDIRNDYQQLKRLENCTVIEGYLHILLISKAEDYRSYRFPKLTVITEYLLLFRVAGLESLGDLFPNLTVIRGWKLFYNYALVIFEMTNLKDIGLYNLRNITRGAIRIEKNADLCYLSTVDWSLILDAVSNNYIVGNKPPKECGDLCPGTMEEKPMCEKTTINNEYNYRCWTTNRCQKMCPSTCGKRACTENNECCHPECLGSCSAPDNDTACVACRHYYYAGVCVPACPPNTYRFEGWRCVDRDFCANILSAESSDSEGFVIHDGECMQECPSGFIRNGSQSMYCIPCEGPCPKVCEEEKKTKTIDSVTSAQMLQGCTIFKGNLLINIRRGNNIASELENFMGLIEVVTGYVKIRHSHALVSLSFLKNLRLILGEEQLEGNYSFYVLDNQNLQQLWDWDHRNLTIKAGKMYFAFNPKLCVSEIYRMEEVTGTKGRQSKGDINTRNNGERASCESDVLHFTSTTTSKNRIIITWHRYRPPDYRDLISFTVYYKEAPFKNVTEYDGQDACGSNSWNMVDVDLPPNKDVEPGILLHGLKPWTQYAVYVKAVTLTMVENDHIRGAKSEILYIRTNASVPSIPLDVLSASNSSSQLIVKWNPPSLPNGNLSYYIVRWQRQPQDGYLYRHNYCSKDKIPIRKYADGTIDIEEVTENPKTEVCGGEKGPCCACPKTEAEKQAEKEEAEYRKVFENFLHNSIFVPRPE
Chain of Insulin-like growth factor 1 receptor (Homo sapiens) (P08069 741-1367 limits assumed): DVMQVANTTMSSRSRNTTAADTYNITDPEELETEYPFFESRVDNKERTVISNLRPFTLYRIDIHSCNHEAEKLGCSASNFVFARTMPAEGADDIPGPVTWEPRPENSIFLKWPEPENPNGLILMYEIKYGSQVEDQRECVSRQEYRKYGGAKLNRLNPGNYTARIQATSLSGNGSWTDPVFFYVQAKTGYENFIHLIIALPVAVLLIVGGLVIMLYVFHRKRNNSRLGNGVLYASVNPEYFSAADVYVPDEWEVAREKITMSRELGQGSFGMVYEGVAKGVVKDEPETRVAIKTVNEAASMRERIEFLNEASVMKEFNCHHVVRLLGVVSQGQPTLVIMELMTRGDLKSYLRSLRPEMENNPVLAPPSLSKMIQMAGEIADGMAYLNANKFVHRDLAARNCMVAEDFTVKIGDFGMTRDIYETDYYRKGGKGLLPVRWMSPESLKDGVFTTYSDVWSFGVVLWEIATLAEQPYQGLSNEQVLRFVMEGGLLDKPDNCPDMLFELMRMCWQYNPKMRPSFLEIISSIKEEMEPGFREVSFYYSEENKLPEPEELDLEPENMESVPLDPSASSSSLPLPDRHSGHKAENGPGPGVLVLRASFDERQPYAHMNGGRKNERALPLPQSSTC
Experiment [5] has the same target. Conditions: at 10 µM.
Experiment [6] has as its target T3, Inhibitor of nuclear factor kappa-B kinase subunit alpha (Homo sapiens) (UniProt O15111).
T3 sequence (whole entry): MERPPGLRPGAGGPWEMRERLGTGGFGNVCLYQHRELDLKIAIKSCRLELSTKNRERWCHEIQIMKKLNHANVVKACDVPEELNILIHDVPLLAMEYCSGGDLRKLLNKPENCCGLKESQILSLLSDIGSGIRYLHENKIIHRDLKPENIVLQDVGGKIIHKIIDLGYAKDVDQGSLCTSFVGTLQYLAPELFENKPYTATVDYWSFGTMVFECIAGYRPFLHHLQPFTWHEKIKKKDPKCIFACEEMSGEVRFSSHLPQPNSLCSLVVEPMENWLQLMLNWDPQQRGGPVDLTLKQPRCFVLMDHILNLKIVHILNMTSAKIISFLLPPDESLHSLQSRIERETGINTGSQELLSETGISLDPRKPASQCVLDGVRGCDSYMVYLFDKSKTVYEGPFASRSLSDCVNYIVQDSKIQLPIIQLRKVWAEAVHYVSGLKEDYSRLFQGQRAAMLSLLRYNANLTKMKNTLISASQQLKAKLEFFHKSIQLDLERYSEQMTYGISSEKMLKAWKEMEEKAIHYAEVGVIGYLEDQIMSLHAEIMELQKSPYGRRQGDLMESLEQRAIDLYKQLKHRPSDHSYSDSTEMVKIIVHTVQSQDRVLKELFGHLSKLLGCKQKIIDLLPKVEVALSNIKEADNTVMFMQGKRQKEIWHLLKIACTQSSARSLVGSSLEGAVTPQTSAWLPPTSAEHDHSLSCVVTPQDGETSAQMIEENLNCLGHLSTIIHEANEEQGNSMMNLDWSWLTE
Conditions: at 1 µM.

The target of experiment [7] is T3, Inhibitor of nuclear factor kappa-B kinase subunit alpha (Homo sapiens). The note with it: at 10 µM.
For experiment [8], the target named is T4, Inhibitor of nuclear factor kappa-B kinase subunit beta (Homo sapiens) (UniProt O14920).
T4 sequence (whole entry): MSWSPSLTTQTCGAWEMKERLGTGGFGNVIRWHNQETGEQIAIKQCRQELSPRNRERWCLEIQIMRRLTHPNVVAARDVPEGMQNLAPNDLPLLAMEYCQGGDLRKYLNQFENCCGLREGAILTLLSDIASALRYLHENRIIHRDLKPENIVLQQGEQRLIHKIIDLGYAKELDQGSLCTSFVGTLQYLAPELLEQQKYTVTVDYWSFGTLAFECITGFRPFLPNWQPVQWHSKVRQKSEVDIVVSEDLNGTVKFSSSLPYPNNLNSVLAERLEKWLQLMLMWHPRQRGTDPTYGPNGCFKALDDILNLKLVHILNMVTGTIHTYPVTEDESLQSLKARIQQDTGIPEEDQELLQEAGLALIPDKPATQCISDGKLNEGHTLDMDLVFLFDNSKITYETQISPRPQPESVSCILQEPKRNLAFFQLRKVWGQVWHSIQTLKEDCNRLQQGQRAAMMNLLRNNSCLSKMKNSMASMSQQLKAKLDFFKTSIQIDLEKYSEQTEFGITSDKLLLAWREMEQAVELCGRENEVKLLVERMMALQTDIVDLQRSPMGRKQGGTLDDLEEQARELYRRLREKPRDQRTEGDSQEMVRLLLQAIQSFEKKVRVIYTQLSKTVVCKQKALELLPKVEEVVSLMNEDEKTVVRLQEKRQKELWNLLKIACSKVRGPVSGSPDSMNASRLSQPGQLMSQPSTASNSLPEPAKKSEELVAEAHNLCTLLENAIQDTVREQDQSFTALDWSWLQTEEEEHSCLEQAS
Conditions: at 1 µM.

In experiment [9] the target is T4, Inhibitor of nuclear factor kappa-B kinase subunit beta (Homo sapiens). Conditions: at 10 µM.
The target in experiment [10] is Insulin receptor (Homo sapiens) (UniProt P06213). Conditions: at 1 µM.
Chain of Insulin receptor (Homo sapiens) (P06213 28-758 limits assumed): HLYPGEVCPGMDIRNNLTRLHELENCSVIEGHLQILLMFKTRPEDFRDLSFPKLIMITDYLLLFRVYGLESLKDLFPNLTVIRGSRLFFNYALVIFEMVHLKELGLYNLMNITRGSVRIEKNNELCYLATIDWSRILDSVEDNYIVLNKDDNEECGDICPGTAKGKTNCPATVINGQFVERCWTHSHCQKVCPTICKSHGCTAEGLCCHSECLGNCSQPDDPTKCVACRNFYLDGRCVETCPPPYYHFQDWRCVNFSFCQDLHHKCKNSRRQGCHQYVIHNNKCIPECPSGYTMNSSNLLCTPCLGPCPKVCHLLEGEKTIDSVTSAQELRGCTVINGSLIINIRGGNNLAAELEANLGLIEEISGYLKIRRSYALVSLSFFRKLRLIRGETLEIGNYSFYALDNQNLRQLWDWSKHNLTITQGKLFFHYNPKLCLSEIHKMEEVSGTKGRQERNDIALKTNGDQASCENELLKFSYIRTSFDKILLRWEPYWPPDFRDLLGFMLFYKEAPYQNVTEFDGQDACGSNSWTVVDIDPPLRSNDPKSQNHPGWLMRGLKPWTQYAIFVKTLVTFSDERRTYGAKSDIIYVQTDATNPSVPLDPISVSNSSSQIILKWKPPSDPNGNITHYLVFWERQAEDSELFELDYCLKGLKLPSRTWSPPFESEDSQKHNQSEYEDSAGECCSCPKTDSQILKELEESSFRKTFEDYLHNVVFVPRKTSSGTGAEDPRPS
Chain of Insulin receptor (Homo sapiens) (P06213 763-1382 limits assumed): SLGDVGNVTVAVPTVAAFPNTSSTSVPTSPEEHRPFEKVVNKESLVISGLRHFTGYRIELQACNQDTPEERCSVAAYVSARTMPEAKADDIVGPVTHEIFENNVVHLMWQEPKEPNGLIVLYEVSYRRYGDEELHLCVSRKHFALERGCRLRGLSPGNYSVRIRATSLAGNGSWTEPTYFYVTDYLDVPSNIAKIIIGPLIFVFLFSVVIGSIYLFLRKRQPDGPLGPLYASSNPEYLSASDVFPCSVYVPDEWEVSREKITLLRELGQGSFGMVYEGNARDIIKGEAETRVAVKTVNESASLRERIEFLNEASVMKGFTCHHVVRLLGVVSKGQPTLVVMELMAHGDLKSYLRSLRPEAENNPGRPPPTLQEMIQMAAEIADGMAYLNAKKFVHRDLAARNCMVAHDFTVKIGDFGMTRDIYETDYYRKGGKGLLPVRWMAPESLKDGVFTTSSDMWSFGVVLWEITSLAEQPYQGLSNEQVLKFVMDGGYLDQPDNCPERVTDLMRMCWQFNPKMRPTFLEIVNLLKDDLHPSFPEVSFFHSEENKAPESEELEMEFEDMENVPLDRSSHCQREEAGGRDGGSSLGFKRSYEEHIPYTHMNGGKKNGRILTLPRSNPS

With `O=Nc1c(-c2c(O)[nH]c3ccccc23)[nH]c2ccccc12`, the residual activity – broadly, the signal under treatment as a percentage of the control signal – stood at 1% in experiment [1]; 104% in [2]; 73% in experiment [3]; 40% in experiment [4]; 20% in experiment [5]; 76% in experiment [6]. The residual activity turned out to be 57% in experiment [7], 87% in experiment [8], 67% in experiment [9] and 17% in experiment [10].
